Inconclusive results are not listed. Activity calls are given as the source filed them. Calls come from the whole dose curve; as a rule, active = well fitted inhibition curve with a large enough effect; inconclusive = small, poorly fitted or top-dose-only effect; inactive = flat fitted curve, though single readings scatter.
Experiment: P-glycoprotein substrates identified in KB-8-5-11 adenocarcinoma cell line, qHTS therapeutic library screen (AID 1346987); note: nearly all actives have a fitted effect of over 65% in size
Settings: KB-8-5-11 (P-gp overexpressing) viability, CellTiter-Glo, 72 h; series mostly up to 44.5 µM; activity change, negative = cytotoxicity: at the top concentration
In short: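 Compounds are pinned in dose-response onto KB-8-5-11 cells (500 cells/well, colchicine-free medium) and left 72 h at 37 degree C. CellTiter-Glo luminescence then yields AC50 values.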
% is set by controls: 0 for no effect and ±100 for the full control effect; potency is the fitted concentration of half-maximal effect.

| SMILES | activity change, negative = cytotoxicity | outcome | Potency |
| --- | --- | --- | --- |
| CCCCc1ccc(C(=O)Nc2cc(-c3ccc(Cl)cc3)nn2-c2ccc(Cl)cc2)cc1 | -18.2% (inactive) |  |  |
| CC1=CC(=O)CC(C)(C)C1CCC(C)O[C@@H]1O[C@H](CO[C@@H]2OC[C@@H](O)[C@H](O)[C@H]2O)[C@@H](O)[C@H](O)[C@H]1O (stereo partly drawn) |  | inactive [at 17.3 µM] |  |
| CC1CCCCN1S(=O)(=O)c1ccc(N2CCCC2=O)cc1 (stereo not drawn) | -10.6% (inactive) |  |  |
| CC1(C)CC[C@]2(C(=O)O[C@@H]3O[C@H](CO)[C@@H](O)[C@H](O)[C@H]3O)CC[C@]3(C)C(=CCC4[C@@]5(C)CC[C@H](O[C@@H]6O[C@H](C(=O)O)[C@@H](O)[C@H](O)[C@H]6O)[C@@](C)(CO)C5CC[C@]43C)C2C1 (stereo partly drawn) | -4.65% [at 9.29 µM] (inactive) |  |  |
| CC(C)c1cc(C(=O)N2CC[C@H](NC(=O)C3CC3)C2)n[nH]1 | -8.08% (inactive) |  |  |
| C[C@@H]1O[C@@H](O[C@@H]2[C@@H](O)[C@H](O[C@H]3CC[C@@]4(C)C(CC[C@]5(C)C4CC=C4[C@@H]6CC(C)(C)CC[C@]6(C(=O)O[C@@H]6O[C@H](CO)[C@@H](O)[C@H](O)[C@H]6O)CC[C@]45C)C3(C)C)O[C@H](C(=O)O)[C@H]2O)[C@H](O)[C@H](O)[C@H]1O (stereo partly drawn) | 7.63% [at 9.29 µM] (inactive) |  |  |
| C=C1CCCC2(C)CC3(OC)OC(=O)C(C)=C3CC12 (stereo not drawn) | -1.64% (inactive) |  |  |
| COC(=O)C1=CO[C@@H](O[C@@H]2O[C@H](CO)[C@@H](O)[C@H](O)[C@H]2O)[C@@H]2[C@@](C)(O)[C@@H](OC(=O)/C=C/c3ccc(O)cc3)C[C@]12O | 1.48% [at 17.3 µM] (inactive) |  |  |
| COc1ccc(-c2ccc3c(N4CCOCC4)nc(N4CC(C)OC(C)C4)nc3n2)cc1CO (stereo not drawn) |  |  | 0.651 µM (active) |
| CC1=C2C[C@H]3O[C@@]3(C)CCC3O[C@@]3(C)C[C@@]2(O)OC1=O (stereo partly drawn) |  | inactive |  |
| CC1(C)CCC[C@]2(C)[C@H]3CC(=O)O[C@]3(C)CC[C@@H]12 | 1.34% (inactive) |  |  |
| CC(C)=CCC/C(C)=C/CCC1(C)Oc2c(c(O)cc3c2CN(C(CCC(=O)O)C(=O)O)C3=O)CC1O (stereo not drawn) | 7.97% [at 17.3 µM] (inactive) |  |  |
| CCN(CC)Cc1ccc(C(=O)N(CCc2ccccc2OC)[C@@H]2CCNC2)cc1 | 6.96% [at 17.3 µM] (inactive) |  |  |
| C/C=C/C=C/[C@@H]1O[C@](O)([C@H](CC)C(=O)NC/C=C/C=C(\C)[C@@H](OC)[C@@H](C)C2OC(/C=C/C=C/C=C(\C)C(=O)c3c(O)cc[nH]c3=O)[C@H](O)[C@@H]2O)[C@H](O)[C@H](O)C1(C)C (stereo partly drawn) | 0.348% [at 17.3 µM] (inactive) |  |  |
| C=C1OC2CC(C(=O)O)C=CC2NC1=O (stereo not drawn) |  | inactive |  |
| C=C1C(OC2OCC(O)C(O)C2O)CC2C(C)(C)C(O)CCC2(C)C1CC/C(C)=C\CO (stereo not drawn) | 4.3% [at 17.3 µM] (inactive) |  |  |
| C=CC[C@]12C[C@@H](OC)C(=O)C(OC)=C1O[C@@H](c1cc(OC)c3c(c1)OCO3)[C@@H]2C | -13.7% [at 17.3 µM] (inactive) |  |  |
| O=C(OC[C@@]1(O)CO[C@@H](O[C@H]2[C@H](Oc3ccc(O)cc3)O[C@H](CO)[C@@H](O)[C@@H]2O)[C@@H]1O)c1ccc(O)cc1 | 1.59% [at 17.3 µM] (inactive) |  |  |
| CC(O)c1cc(C(=O)N[C@@H](C)Cn2ccc(-c3ccc(C#N)c(Cl)c3)n2)n[nH]1 (stereo partly drawn) | -9.02% (inactive) |  |  |
| FC(F)(F)c1ccc(Nc2nc(-c3c(C(F)(F)F)nc4ccccn34)cs2)cc1 |  |  | 0.461 µM (active) |
| C=C(CCC1=C(C)[C@H]2[C@H](CC3[C@@H]4CC=C5C[C@@H](O)C[C@@H](O)[C@]5(C)C4[C@H](O)C[C@@]32C)O1)CO[C@@H]1O[C@H](CO)[C@@H](O)[C@H](O)[C@H]1O (stereo partly drawn) |  |  | 1.53 µM (active) |
| C=CC(=O)Nc1cc(Nc2nccc(-c3c[nH]c4ccccc34)n2)c(OC)cc1N(C)CCN(C)C |  |  | 6.51 µM (active) |
| CCCC(=O)O[C@@H]1[C@@H]2[C@@H](OC(C)=O)[C@]3(C)C(=O)[C@H]4[C@@H](OC(C)=O)C(C)(C)C[C@H]4[C@]3(C)C(=O)[C@@]2(OC(C)=O)C[C@@H]1C | -15.9% [at 17.3 µM] (inactive) |  |  |
| O=C(O)C(O[C@@H]1O[C@H](CO[C@@H]2O[C@H](CO)[C@@H](O)[C@H](O)[C@H]2O)[C@@H](O)[C@H](O)[C@H]1O)c1ccccc1 (stereo partly drawn) |  | inactive [at 17.3 µM] |  |
| CC(C)[C@@](C)(O)[C@@H]1CN(c2nc(-c3[nH]nc4ncccc34)c(F)cc2Cl)CCN1 |  |  | 6.51 µM (active) |
| OCC(CO[C@@H]1O[C@H](CO)[C@@H](O)[C@H](O)[C@H]1O)c1ccc2c(c1)OCO2 (stereo partly drawn) | 3.2% (inactive) |  |  |
| C=C1CCC2C(C)(C)C(O)CCC2(C)C1CCC(C)CCOC(C)=O (stereo not drawn) | -0.883% (inactive) |  |  |
| COc1ccccc1Oc1ccc(N(Cc2cccnc2)S(=O)(=O)CC(F)(F)F)cc1 | 9.12% (inactive) |  |  |

Reference: PubChem BioAssay (NCATS)
